# Inconclusive results are not listed. Activity calls are given as the source filed them. Calls come from the whole dose curve; as a rule, active = well fitted curve in the direction sought with a large enough effect; inconclusive = small, poorly fitted or top-dose-only effect, or another doubt; inactive = no such curve, though single readings can be large; an effect the other way counts as inactive or inconclusive.
# Legend:
# [1] = test system: Zika virus NS2B-NS3 protease (linked construct); experiment: Primary screen NINDS Rhodamine qHTS for Zika virus inhibitors (AID 1347160); note: potency is the fitted concentration of half-maximal effect; nearly all actives have a fitted effect of over 55% in size
# How it was run: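 Percent inhibition, normalized to uninhibited and enzyme-free controls, is fitted to a 4-parameter Hill equation. Fluorescence change comes from a 15-min cleavage of 1.5 microM bis-peptide Rhodamine110 substrate by 25 nM linked NS2B-NS3 at room temperature.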
# [2] = HPAF-II Cancer Cell Toxicity qHTS against the NCATS CANVASS Library (AID 1347346); note: potency is the fitted concentration of half-maximal effect; nearly all actives have a fitted effect of over 55% in size
# How it was run: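 Luminescence from CellTiter-Glo, added after 72 h compound exposure and a 15 min room-temperature incubation, served as the viability readout. HPAF-II cells (1000/well) received an 11-point concentration series.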
# [3] = UWB1.289 Cancer Cell Toxicity qHTS against the NCATS CANVASS Library (AID 1347347); note: potency is the fitted concentration of half-maximal effect; nearly all actives have a fitted effect of over 60% in size
# How it was run: (§1)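 1000 cells/well seeded and rested 4 h at 37 °C before pin transfer of compounds in an 11-pnt series. Exposure 72 h at 37 °C/5% CO2; viability by CellTiter-Glo luminescence after 15 min at room temperature.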
# [4] = OV-SAHO Cancer Cell Toxicity qHTS against the NCATS CANVASS Library (AID 1347348); note: potency is the fitted concentration of half-maximal effect; nearly all actives have a fitted effect of over 55% in size
# How it was run: as §1
# [5] = Panc-1005 Cancer Cell Toxicity qHTS against the NCATS CANVASS Library (AID 1347349); note: potency is the fitted concentration of half-maximal effect; nearly all actives have a fitted effect of over 60% in size
# How it was run: as §1
# [6] = SW1088 Cancer Cell Toxicity qHTS against the NCATS CANVASS Library (AID 1347350); note: potency is the fitted concentration of half-maximal effect; nearly all actives have a fitted effect of over 75% in size
# How it was run: as §1
# [7] = U-118MG Cancer Cell Toxicity qHTS against the NCATS CANVASS Library (AID 1347351); note: potency is the fitted concentration of half-maximal effect
# How it was run: as §1
# [8] = COV-362 Cancer Cell Toxicity qHTS against the NCATS CANVASS Library (AID 1347352); note: potency is the fitted concentration of half-maximal effect
# How it was run: (§2)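 Luminescent ATP read-out (CellTiter-Glo, 15min at room temperature) measures survival after cells face an 11-point compound series for 72 hours at 37 degrees C/5% CO2.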
# [9] = A2780 Cisplatin Sensitive Ovarian Cancer Cell Toxicity qHTS against the NCATS CANVASS Library (AID 1347353); note: potency is the fitted concentration of half-maximal effect; nearly all actives have a fitted effect of over 60% in size
# How it was run: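 Luminescent ATP content (ATPLite, 10 min at room temperature) served as the read-out after cells had been exposed to compounds for 72 hours at 37 °C. Dosing followed an 11-point concentration series.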
# [10] = UWB1.289-WTBRCA1 Cancer Cell Toxicity qHTS against the NCATS CANVASS Library (AID 1347354); note: potency is the fitted concentration of half-maximal effect
# How it was run: as §2
# [11] = HEK-293 Cancer Cell Toxicity qHTS against the NCATS CANVASS Library (AID 1347355); note: potency is the fitted concentration of half-maximal effect; nearly all actives have a fitted effect of over 65% in size
# How it was run: as §2
# [12] = HEK293 24hr Apoptosis Induction qHTS against the NCATS CANVASS Library (AID 1347359); note: potency is the fitted concentration of half-maximal effect
# How it was run: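 HEK293 cells, 500 per well, exposed to an 11-point compound series for 24 hours at 37 degrees C. Caspase 3/7 activity read by Caspase-Glo luminescence (DEVD substrate) after 15 min at room temperature.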
# [13] = test system: NAD(P)H diaphorase (Clostridium kluyveri); experiment: Diaphorse counterscreen qHTS: Assay Interference Panel against the NCATS CANVASS Library (AID 1347362)
# How it was run: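 Clostridium kluyveri diaphorase in PBS + 0.01% Tween-20 preincubated 15 min with compounds. Resazurin and NADH then added for 5 min at room temperature in the dark; resorufin fluorescence read (ex 525, em 598).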
# [14] = target: Luciferin 4-monooxygenase (Photinus pyralis) (UniProt P08659); experiment: Firefly luciferase counterscreen qHTS: Assay Interference Panel against the NCATS CANVASS Library (AID 1347363); note: series mostly up to about 57 µM
# How it was run: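 Purified P. pyralis luciferase (0.04 ug/mL, 4x reagent) added to Tris-acetate buffer with 0.013 mM D-luciferin, 0.013 mM ATP and 13.3 mM Mg-acetate; compounds preincubated 15 min, then luminescence read after 5 min, RT.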
# [15] = KB-8-5-11 Cancer Cell Toxicity qHTS against the NCATS CANVASS Library (AID 1347364); note: potency is the fitted concentration of half-maximal effect; nearly all actives have a fitted effect of over 75% in size
# How it was run: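 Plate 500 KB-8-5-11 cells per well in DMEM + 10% FBS, add compounds by pin transfer, incubate 72 hr at 37C. Add CellTiter-Glo, wait 10 minutes at room temperature, read luminescence.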
# [16] = KB-3-1 Cancer Cell Toxicity qHTS against the NCATS CANVASS Library (AID 1347366); note: potency is the fitted concentration of half-maximal effect; nearly all actives have a fitted effect of over 75% in size
# How it was run: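 KB-3-1 cells (500 cells/well) in DMEM + 10% FBS were treated with compounds for 72 hr at 37C, 5% CO2. Viability was read as CellTiter-Glo luminescence after 10 minutes at room temperature.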
# [17] = qHTS for ATAD5 Agonist screened against the NCATS CANVASS Library (AID 1347367);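 note: luciferase reporter driven by ATAD5 which rises upon DNA damage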
# How it was run: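 HEK293T cells stably carrying an ATAD5-controlled luciferase reporter (2000 cells/well) attached for 5 hr, then received compounds in an 11-point series for 16hr at 37C. Luminescence was read after a 30 min room-temperature reagent step.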
# [18] = G06 Cancer Cell Toxicity qHTS against the NCATS CANVASS Library (AID 1347368); note: potency is the fitted concentration of half-maximal effect; nearly all actives have a fitted effect of over 60% in size
# How it was run: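 Dog G06 glioma line, 500 cells/well; cpds pin-transferred, 11-pt; 72 hr, 37C/5% CO2; CellTiterGlo luminescence (ATP) endpoint.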
# [19] = target: Nuclear receptor subfamily 1 group I member 3 (Homo sapiens) (UniProt Q14994); experiment: qHTS for Constitutive Androstane Receptor (CAR) Agonist screened against the NCATS CANVASS Library (AID 1347373);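 note: every well also contained 1.5 µM PK11195 alongside the test compound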
# How it was run: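 HepG2-hCAR-CYP2B6 cells, 2500/well, attached 4hr; cpd + PK11195 1.5uM final; 24hr 37C 5% CO2. CellTiter-Fluor viability read, then ONE-Glo luminescence for CAR activation.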
# [20] = 10-beta competent E. coli microbial cell viability qHTS against the NCATS CANVASS Library (AID 1347376); note: series mostly up to about 46 µM
# How it was run: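 E. coli 10-beta, 0.2 OD; cpds 11-pt; o/n 37C, 5% CO2; BacTiter-Glo 20 min RT; luminescence (ATP) = viable cells. Daunomycin ctrl.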
# [21] = DH5-alpha competent E. coli microbial cell viability qHTS against the NCATS CANVASS Library (AID 1347377); conditions: outcome: dose series up to 46.1 µM unless noted
# How it was run: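 qHTS, 11-pt; E. coli DH5-alpha, 0.2 OD; o/n 37C/5% CO2; BacTiter-Glo, 20 min RT; luminescence.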
# [22] = qHTS for H2AX Agonists against the NCATS CANVASS Library (AID 1347378)
# How it was run: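 CHO-K1 cells were plated overnight at 37C, then exposed to compounds (concentration series, 0.76% DMSO final) for 3 hr at 37C. Lysates received Eu-cryptate anti-pH2AX (S139) and d2 anti-H2AX antibodies; after 24 hr at room temperature, TR-FRET 665/620 nm ratio was read.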
# [23] = qHTS for Inflammasome Signaling Inhibitors: IL-1-beta AlphaLISA screen against the NCATS CANVASS Library (AID 1347379);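 note: human THP-1 cells primed with LPS then triggered with ATP; secreted IL-1B measured as AlphaLISA emission at 615 nm; potency is the fitted concentration of half-maximal effect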
# How it was run: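 THP-1 cells pretreated 1 hr with compound (up to 57.5 uM final), then stimulated with LPS (250 ng/mL final) and ATP (1.25 mM final). Secreted IL-1B measured by AlphaLISA after 16 hr; glyburide as positive control.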
# [24] = Inflammasome Signaling qHTS Counterscreen: IL-1-beta AlphaLISA counterscreen against the NCATS CANVASS Library (AID 1347381);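 note: cell-free check with purified IL-1β in medium and no THP-1 cells; series mostly up to about 57 µM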
# How it was run: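 Cell-free interference check: compounds added to medium spiked with 4 pg purified IL-1β. Anti-IL-1β acceptor beads (6 ug/mL) with 0.6 nM biotinylated antibody added for 1 h at RT, then streptavidin donor beads (24 ug/mL) for 30 min in the dark. AlphaLISA read at 680/615 nm.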
# [25] = Cytotoxicity qHTS for assessment of Hepg2 cells membrane integrity screened against the NCATS CANVASS Library (AID 1347387)
# How it was run: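 qHTS, 11-pt conc. series, 0.59 nM - 46 uM final; HepG2 2000 cells/well, overnight attachment; 5 hr compound exposure 37C/5% CO2; CytoTox-ONE, 10 min RT; fluorescence ex560/em590 = LDH from damaged membranes.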
# [26] = qHTS for activators of Nrf2/ARE signaling pathway screened against the NCATS CANVASS Library (AID 1347391); note: nearly all actives have a fitted effect of over 60% in size
# How it was run: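 Plate ARE-bla HepG2 cells at 2000/well and let them settle 5 h. Pin-transfer compounds in DMSO, incubate 16 h at 37C. Load CCF4 for 2 h at room temperature and read blue/green fluorescence.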
# [27] = qHTS for activators of dead-cell proteases activity screened against the NCATS CANVASS Library (AID 1347392);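 note: luminescence from protease leaking out of membrane-damaged cells cleaving impermeant substrate; rising signal means more cytotoxicity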
# How it was run: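 HepG2 cells, 2000/well, attached 18 h at 37C, then exposed to compounds (11-point qHTS) for 5 h. Dead-cell protease release read as luminescence from cell-impermeant AAF-aminoluciferin substrate after 15 min at room temperature.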
# [28] = qHTS for inhibitors of ER calcium dysfunction: SERCaMP assay screened against the NCATS CANVASS Library (AID 1347393);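 note: series mostly up to about 77 µM; lower secreted reporter signal means inhibitor of ER calcium depletion; nearly all actives have a fitted effect of over 40% in size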
# How it was run: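 SH-SY5Y GLuc-SERCaMP, 1000 cells/well, 4 h attach; cpd 16 h, 37C/5% CO2; thapsigargin (added as 6x 600 nM) 4 h; coelenterazine; luminescence. Reduced reporter release = ER Ca stabilization.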
# [29] = Vero-766 cells viability qHTS against the NCATS CANVASS Library: Counterscreen for Zika virus inhibition assay (AID 1347394)
# How it was run: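 Uninfected Vero 766 (African green monkey) cells, 1000/well, attached overnight, then exposed 72 h at 37C to compounds (11-point qHTS). Viability read by CellTiter-Glo luminescence; media-only wells served as 100% inhibition.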
# [30] = Viability qHTS for inhibitors of the SERCaMP assay screened against the NCATS CANVASS Library (AID 1347400); note: potency is the fitted concentration of half-maximal effect; nearly all actives have a fitted effect of over 70% in size
# How it was run: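 SH-SY5Y SERCaMP MJH297 cells, 1000/well; 4 h settle, 37C/5% CO2; pin-transferred cpds; 48 h; CellTiter-Glo lum. Pos ctrl bortezomib 0.0001 - 4.6 uM.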
# Chain of Luciferin 4-monooxygenase (Photinus pyralis) (P08659 whole entry, looked up): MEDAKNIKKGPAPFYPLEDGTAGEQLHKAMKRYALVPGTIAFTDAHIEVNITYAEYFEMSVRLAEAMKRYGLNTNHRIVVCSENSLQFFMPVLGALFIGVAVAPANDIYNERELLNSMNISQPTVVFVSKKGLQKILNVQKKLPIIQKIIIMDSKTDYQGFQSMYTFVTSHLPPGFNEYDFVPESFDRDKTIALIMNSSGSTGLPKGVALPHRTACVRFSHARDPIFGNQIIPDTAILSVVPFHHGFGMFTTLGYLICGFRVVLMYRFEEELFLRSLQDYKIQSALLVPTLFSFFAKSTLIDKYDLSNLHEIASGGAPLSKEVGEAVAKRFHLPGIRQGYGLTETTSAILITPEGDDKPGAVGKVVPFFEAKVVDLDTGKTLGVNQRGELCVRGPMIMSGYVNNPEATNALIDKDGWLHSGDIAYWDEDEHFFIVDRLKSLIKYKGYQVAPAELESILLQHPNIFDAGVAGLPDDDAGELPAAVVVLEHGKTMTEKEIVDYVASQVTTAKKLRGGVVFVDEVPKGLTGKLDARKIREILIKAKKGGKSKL
# Chain of Nuclear receptor subfamily 1 group I member 3 (Homo sapiens) (Q14994 whole entry, looked up): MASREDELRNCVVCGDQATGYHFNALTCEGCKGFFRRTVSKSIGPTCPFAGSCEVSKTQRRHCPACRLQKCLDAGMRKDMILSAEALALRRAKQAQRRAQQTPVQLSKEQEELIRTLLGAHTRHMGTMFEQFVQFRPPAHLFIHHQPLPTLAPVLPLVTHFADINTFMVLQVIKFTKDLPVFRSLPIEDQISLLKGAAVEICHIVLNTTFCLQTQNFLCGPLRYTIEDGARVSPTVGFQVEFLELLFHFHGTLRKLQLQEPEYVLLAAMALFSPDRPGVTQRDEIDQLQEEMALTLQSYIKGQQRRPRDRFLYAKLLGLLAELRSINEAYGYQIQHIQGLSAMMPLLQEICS
compound,measurement,setting,value
CC(C)=CCC[C@@H](C)[C@@H]1CC[C@@]2(C)C[C@H]3C(C)=CC(=O)[C@@H]3/C(C=O)=C\C[C@H]12,Potency,[1],44 µM (active)
same,Potency,[2],5.95 µM (active)
same,Potency,[3],6.66 µM (active)
same,Potency,[4],10.6 µM (active)
same,Potency,[5],7.49 µM (active)
same,Potency,[6],2.66 µM (active)
same,Potency,[7],7.49 µM (active)
same,Potency,[8],11.8 µM (active)
same,Potency,[9],3.72 µM (active)
same,Potency,[10],10.6 µM (active)
same,Potency,[11],9.35 µM (active)
same,Potency,[12],26.4 µM (active)
same,Potency,[13],inactive
same,Potency,[14],inactive
same,Potency,[15],10.5 µM (active)
same,Potency,[16],10.5 µM (active)
same,Potency,[17],inactive
same,Potency,[18],16.6 µM (active)
same,outcome,[19],inactive
same,outcome,[20],inactive
same,outcome,[21],inactive
same,Potency,[22],inactive
same,Potency,[23],17.2 µM (active)
same,outcome,[24],inactive
same,outcome,[25],inactive
same,Potency,[26],inactive
same,Potency,[27],inactive
same,Potency,[28],inactive
same,Potency,[29],20.9 µM (active)
same,Potency,[30],42.8 µM (active)

# Reference: PubChem BioAssay (NCATS)
